Data: PubChem BioAssay (NCI)
This is part of a sample that, as a whole, favours compounds with a hit. Of some 79,000 tested, about 15% had one in any assay. A number with no mark means an inactive call. Active and inactive are the calls of the source. Cut-off read from the data, not from the text of the source: active = growth inhibition above about 70%; inactive = the rest.

What was measured:
[1] = NCI Yeast Anticancer Drug Screen. Data for the rad52 strain (AID 147);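 note: 0% = growth of vehicle-treated control cultures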; settings: S. cerevisiae rad52 mutant growth inhibition, stronger effect = higher value
How it was run: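 Vehicle-treated cultures served as the reference for growth inhibition of compound-exposed yeast bearing a DNA repair mutation.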

[2] = NCI Yeast Anticancer Drug Screen. Data for the wt1 strain (AID 149);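 note: 0% = growth of vehicle-treated wt1 cultures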; settings: S. cerevisiae wt1 strain (SPY 50644) growth inhibition, stronger effect = higher value
How it was run: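 Vehicle-normalised growth inhibition; strain wt1; compound exposure.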

[3] = NCI Yeast Anticancer Drug Screen. Data for the rad50EPP+ strain (AID 151);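 note: 0% = growth of vehicle-treated control cultures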; settings: S. cerevisiae rad50 mutant strain, stronger effect = higher value
How it was run: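 In this screen, rad50EPP+ yeast were exposed to compounds. Growth inhibition was scored against vehicle-treated controls.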

[4] = NCI Yeast Anticancer Drug Screen. Data for the mgt1 strain (AID 153); settings: S. cerevisiae mgt1 mutant growth inhibition, stronger effect = higher value
How it was run: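 mgt1 strain exposed; growth vs vehicle control recorded as inhibition.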

[5] = NCI Yeast Anticancer Drug Screen. Data for the rad50 strain (AID 155);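 note: 0% = growth of vehicle-only cultures of the same strain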; settings: S. cerevisiae rad50 strain growth inhibition, stronger effect = higher value
How it was run: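 A DNA repair-deficient yeast mutant serves as the test organism; compound-induced growth inhibition is calculated against vehicle-treated cells.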

[6] = NCI Yeast Anticancer Drug Screen. Data for the sgs1 mgt1 strain (AID 161);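 note: 0% = growth of cultures given vehicle only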; settings: S. cerevisiae sgs1 mgt1 strain, stronger effect = higher value
How it was run: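 Genetically altered yeast, compound exposure, growth inhibition relative to vehicle.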

[7] = NCI Yeast Anticancer Drug Screen. Data for the cln2 rad14 strain (AID 165);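 note: 0% = growth equal to vehicle treated cultures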; settings: S. cerevisiae cln2 rad14 strain, stronger effect = higher value
How it was run: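 Each compound was tested on cln2 rad14 yeast. Inhibition of growth was calculated against vehicle-exposed controls.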

[8] = NCI Yeast Anticancer Drug Screen. Data for the bub3 strain (AID 167); settings: S. cerevisiae bub3 mutant strain, stronger effect = higher value
How it was run: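 Inhibition values come from growth of compound-treated mutant yeast normalised to vehicle-treated controls.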

[9] = NCI Yeast Anticancer Drug Screen. Data for the wt2 strain (AID 169);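 note: 0% = growth of vehicle-treated yeast cultures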; settings: S. cerevisiae wt2 strain growth inhibition, stronger effect = higher value
How it was run: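 Inhibition of yeast growth was determined after compound treatment, normalised to controls receiving only vehicle.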

[10] = NCI Yeast Anticancer Drug Screen. Data for the mlh1 strain (AID 171);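 note: 0% = growth of vehicle-treated control cultures of the same strain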; settings: S. cerevisiae mlh1 strain growth inhibition, stronger effect = higher value
How it was run: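 Vehicle-normalised growth inhibition of a repair- or checkpoint-altered yeast strain following compound treatment.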

[11] = NCI Yeast Anticancer Drug Screen. Data for the sgs1 strain (AID 173);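 note: 0% = growth of vehicle-only control cultures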; settings: S. cerevisiae sgs1 mutant, stronger effect = higher value
How it was run: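 Screen format: yeast with repair or checkpoint alterations, compound exposure, growth read relative to vehicle.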

[12] = NCI Yeast Anticancer Drug Screen. Data for the mlh1 rad18 strain (AID 175); settings: S. cerevisiae mlh1 rad18 strain growth inhibition, stronger effect = higher value
How it was run: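 Vehicle-treated cultures served as the reference for growth inhibition in a yeast strain carrying DNA damage repair alterations exposed to each compound.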

[13] = NCI Yeast Anticancer Drug Screen. Data for the rad18 strain (AID 177); settings: S. cerevisiae rad18 mutant growth inhibition, stronger effect = higher value
How it was run: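 Test articles were incubated with altered yeast defective in DNA damage repair. Results are given as inhibition of growth versus vehicle.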

[14] = at 5.0 µM (retest, dose inferred, filed as 0.5)
[15] = at 50.0 µM (retest, dose inferred, filed as 5.0)

SMILES: Cn1c2ccccc2c(=O)c2cc(NC(=O)CCCCC(=O)Nc3ccc4c(c3)c(=O)c3ccccc3n4C)ccc21
- growth inhibition ([1]; at 1.2 µM): 0%
- growth inhibition ([1]; at 3.7 µM): 6%
- growth inhibition ([1]; at 11.0 µM): 35%
- growth inhibition ([1]; at 33.0 µM): 76% (active)
- growth inhibition ([1]; at 100.0 µM): 87% (active)
- growth inhibition ([2]; at 1.2 µM): 4%
- growth inhibition ([2]; at 3.7 µM): -4%
- growth inhibition ([2]; at 11.0 µM): -1%
- growth inhibition ([2]; at 33.0 µM): 4%
- growth inhibition ([2]; at 100.0 µM): 20%
- growth inhibition ([3]; at 1.2 µM): -1%
- growth inhibition ([3]; at 3.7 µM): 4%
- growth inhibition ([3]; at 11.0 µM): 14%
- growth inhibition ([3]; at 33.0 µM): 55%
- growth inhibition ([3]; at 100.0 µM): 80% (active)
- growth inhibition ([4]; at 1.2 µM): 1%
- growth inhibition ([4]; at 3.7 µM): 6%
- growth inhibition ([4]; at 11.0 µM): -9%
- growth inhibition ([4]; at 33.0 µM): -3%
- growth inhibition ([4]; at 100.0 µM): 46%
- growth inhibition ([5]; at 1.2 µM): 0%
- growth inhibition ([5]; at 3.7 µM): 11%
- growth inhibition [5, 14]: 9%
- growth inhibition ([5]; at 11.0 µM): 41%
- growth inhibition ([5]; at 33.0 µM): 76% (active)
- growth inhibition [5, 15]: 82% (active)
- growth inhibition ([5]; at 50.0 µM): 80.5% (active)
- growth inhibition ([5]; at 100.0 µM): 78% (active)
- growth inhibition [6, 14]: -4%
- growth inhibition [6, 15]: 16%
- growth inhibition ([6]; at 50.0 µM): -1.45%
- growth inhibition [7, 14]: -1%
- growth inhibition [7, 15]: 5%
- growth inhibition ([7]; at 50.0 µM): -12.1%
- growth inhibition ([8]; at 1.2 µM): -4%
- growth inhibition ([8]; at 3.7 µM): -5%
- growth inhibition [8, 14]: 1%
- growth inhibition ([8]; at 11.0 µM): -5%
- growth inhibition ([8]; at 33.0 µM): -3%
- growth inhibition [8, 15]: 10%
- growth inhibition ([8]; at 50.0 µM): -22.2%
- growth inhibition ([8]; at 100.0 µM): 19%
- growth inhibition ([9]; at 1.2 µM): -3%
- growth inhibition ([9]; at 3.7 µM): -2%
- growth inhibition ([9]; at 11.0 µM): -1%
- growth inhibition ([9]; at 33.0 µM): 10%
- growth inhibition ([9]; at 100.0 µM): 40%
- growth inhibition ([10]; at 1.2 µM): 0%
- growth inhibition ([10]; at 3.7 µM): 2%
- growth inhibition ([10]; at 11.0 µM): 3%
- growth inhibition ([10]; at 33.0 µM): 24%
- growth inhibition ([10]; at 100.0 µM): 66%
- growth inhibition ([11]; at 1.2 µM): -5%
- growth inhibition ([11]; at 3.7 µM): -6%
- growth inhibition ([11]; at 11.0 µM): -6%
- growth inhibition ([11]; at 33.0 µM): 4%
- growth inhibition ([11]; at 100.0 µM): 49%
- growth inhibition [12, 14]: 9%
- growth inhibition [12, 15]: 9%
- growth inhibition ([12]; at 50.0 µM): 62.8%
- growth inhibition ([13]; at 1.2 µM): 1%
- growth inhibition ([13]; at 3.7 µM): 0%
- growth inhibition ([13]; at 11.0 µM): 3%
- growth inhibition ([13]; at 33.0 µM): 49%
- growth inhibition ([13]; at 100.0 µM): 79% (active)
